The source of these data is PubChem BioAssay (EPA / NIEHS).

The target in experiment [1] is Bile acid receptor (Homo sapiens) (UniProt Q96RI1). The experiment is described as follows: OT_FXR_FXRSRC1_0480: Odyssey Thera (OT) 8-hour HEK293T Protein-Complementation Assay for Farnesoid X receptor/SRC-1 Co-activator (AID 2283383). In outline: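 PCA, HEK293T, 8 h compound exposure; FXR–SRC-1 binding reconstitutes split reporter; fluorescence intensity; positive-direction fit vs DMSO.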

The target is the same in experiment [2]. Put plainly: OT_FXR_FXRSRC1_1440: Odyssey Thera (OT) 24-hour HEK293T Protein-Complementation Assay for Farnesoid X receptor/SRC-1 Co-activator (AID 2283384). In outline: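 Measures ligand-driven FXR–SRC-1 co-activator recruitment in HEK293T via fragment complementation, fluorescence intensity at 24 h. DMSO served as negative control and baseline for gain-of-signal fitting.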

In experiment [3] the target is Retinoic acid receptor RXR-alpha (Homo sapiens) (UniProt P19793). Put plainly: OT_NURR1_NURR1RXRa_0480: Odyssey Thera (OT) 8-hour HEK293T Protein Complementation Assay for Nurr1/retinoid X receptor (RXR) (AID 2283385). In outline:
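Interaction of bait and prey reconstitutes a functional reporter, whose fluorescence was measured in HEK293T cells dosed with compound for 8 hours. Signal gain relative to DMSO defined the single endpoint.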

Experiment [4] has the same target. The experiment is described as follows: OT_NURR1_NURR1RXRa_1440: Odyssey Thera (OT) 24-hour HEK293T Protein Complementation Assay for Nurr1/retinoid X receptor (RXR) (AID 2283386). In outline:
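Steps: fragment-tagged Nurr1 and RXRα expressed in HEK293T; compounds added; after 24 h, complemented reporter quantified by fluorescence intensity; signal increase over DMSO fitted as the single endpoint.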

For experiment [5], the target named is Peroxisome proliferator-activated receptor gamma (Homo sapiens) (UniProt P37231). The experiment is described as follows: OT_PPARg_PPARgSRC1_0480: Odyssey Thera (OT) 8-hour Protein-Complementation Assay for Peroxisome Proliferator-activated Receptor Gamma / SRC-1 Co-activator (AID 2283387). In short, it runs like this:
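Read-out: 488 nm N/C fluorescence ratio from complemented Venus YFP fragments, ≥350 cells per image, gain-of-signal fitted against DMSO baseline. Fusions of PPARg/SRC-1 with IFP1/IFP2 expressed transiently in HEK293T; compounds applied 8 h.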

Experiment [6] has the same target. The experiment is described as follows: OT_PPARg_PPARgSRC1_1440: Odyssey Thera (OT) 24-hour Protein-Complementation Assay for Peroxisome Proliferator-activated Receptor Gamma/ SRC-1 Co-activator (AID 2283388). In outline:
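HEK293T transiently transfected with PPARg/SRC-1 split-Venus YFP fusions 48 h before dosing, then treated 24 h at 37C. Fixed cells imaged; nuclear/cytoplasmic 488 nm fluorescence ratio, gain of signal versus DMSO.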

Experiment [7] is described as follows: CEETOX_H295R_11DCORT: CeeTox H295R High-throughput Steroidogenesis Assay for 11-Deoxycortisol (11DCORT) (AID 2283432; active = hit-call score of the fitted dose curve at least 0.9, where 1 is the maximum; inactive = score below 0.9;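 as to AC50: 11-deoxycortisol secreted into the medium measured by LC-MS/MS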). The note with it: actives raise or lower the signal. In short, it runs like this: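 H295R cells; 10 uM forskolin prestim 48 h; compound in 0.1% DMSO 48 h; media extracted with MTBE; 11-deoxycortisol by LC-MS/MS, 7-point standard curve; gain/loss vs DMSO baseline; viability by MTT in same wells.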

Experiment [8] is described as follows: CEETOX_H295R_OHPREG: CeeTox H295R High-throughput Steroidogenesis Assay for OH-Pregnenolone (OHPREG) (AID 2283434; active = hit-call score of the fitted dose curve at least 0.9, where 1 is the maximum; inactive = score below 0.9). The following applies: actives raise or lower the signal. In short, it runs like this:
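H295R, 10 uM forskolin pre-stim 48 h; test chemical 48 h, 0.1% DMSO final. MTBE extraction, reverse-phase C18 HPLC-ESI+ MS/MS of medium. Gain/loss vs DMSO; viability by MTT in same wells.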

Experiment [9] in a line: CEETOX_H295R_OHPROG: CeeTox H295R High-throughput Steroidogenesis Assay for OH-Progesterone (OHPROG) (AID 2283435; active = hit-call score of the fitted dose curve at least 0.9, where 1 is the maximum; inactive = score below 0.9;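 as to AC50: human adrenal H295R cells primed 48 h with 10 µM forskolin; 17alpha-hydroxyprogesterone secreted into medium measured by HPLC-MS/MS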). The following applies: actives raise or lower the signal. In short, it runs like this: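 Steps: seed H295R cells and adhere overnight; stimulate with 10 uM forskolin for 48 h; replace with chemical-containing medium (0.1% DMSO) for 48 h; extract medium with MTBE; quantify 17alpha-hydroxyprogesterone by reverse-phase C18 HPLC-MS/MS against a 7-point curve.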

A short description of experiment [10]: CEETOX_H295R_ANDR: CeeTox H295R High-throughput Steroidogenesis Assay for Androstenedione (ANDR) (AID 2283436; active = hit-call score of the fitted dose curve at least 0.9, where 1 is the maximum; inactive = score below 0.9;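 also: human H295R adrenal cells exposed for 48 h with androstenedione measured in medium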). The following applies: actives raise or lower the signal. In short, it runs like this:
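48 h chemical exposure, H295R cells, DMEM/F12 + ITS+ and Nu-Serum. Medium androstenedione: MTBE extraction, C18 reverse-phase HPLC, ESI+ MS/MS. Fit bidirectional vs DMSO; MTT viability in same wells.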

Experiment [11] is described as follows: CEETOX_H295R_CORTIC: CeeTox H295R High-throughput Steroidogenesis Assay for Corticosterone (CORTIC) (AID 2283437; active = hit-call score of the fitted dose curve at least 0.9, where 1 is the maximum; inactive = score below 0.9;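 also: corticosterone secreted into medium quantified by mass spectrometry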). The following applies: actives raise or lower the signal. In short, it runs like this:
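48 h forskolin (10 uM) prestim, then 48 h chemical exposure, final DMSO 0.1%. Readout: corticosterone in medium by LC-MS/MS after MTBE extraction. Gain/loss fit vs DMSO; MTT viability in same wells.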

The nature of experiment [12]: CEETOX_H295R_CORTISOL: CeeTox H295R High-throughput Steroidogenesis Assay for Cortisol (AID 2283438; active = hit-call score of the fitted dose curve at least 0.9, where 1 is the maximum; inactive = score below 0.9). The following applies: actives raise or lower the signal. In outline:
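Cortisol synthesis by H295R cells is measured 48 h after chemical dosing, following a 48 h stimulation with 10 uM forskolin. Hormone is extracted and quantified by HPLC-MS/MS, and activity is fitted bidirectionally against the DMSO control.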

Experiment [13] is described as follows: CEETOX_H295R_DOC: CeeTox H295R High-throughput Steroidogenesis Assay for DOC (AID 2283439; active = hit-call score of the fitted dose curve at least 0.9, where 1 is the maximum; inactive = score below 0.9). The following applies: actives raise or lower the signal. In short, it runs like this:
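Steps: seed H295R, adhere overnight; 10 uM forskolin 48 h; replace with chemical medium (0.1% DMSO) 48 h; collect medium, MTBE extraction, HPLC-MS/MS for DOC. Viability then checked by MTT; cytotoxic chemicals diluted until viability ≥70%.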

A short description of experiment [14]: CEETOX_H295R_ESTRADIOL: CeeTox H295R High-throughput Steroidogenesis Assay for Estradiol (AID 2283440; active = hit-call score of the fitted dose curve at least 0.9, where 1 is the maximum; inactive = score below 0.9;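 also: estradiol secreted into medium quantified by LC-MS/MS after dansyl derivatisation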). The following applies: actives raise or lower the signal. In short, it runs like this: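 H295R cells pre-stimulated 48 h with 10 uM forskolin, then exposed 48 h to chemical in 0.1% DMSO. Medium estradiol quantified by MTBE extraction, dansyl derivatisation and HPLC-MS/MS; bidirectional fit versus DMSO; MTT viability required >/=70%.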

Experiment [15] in a line: CEETOX_H295R_ESTRONE: CeeTox H295R High-throughput Steroidogenesis Assay for Estrone (AID 2283441; active = hit-call score of the fitted dose curve at least 0.9, where 1 is the maximum; inactive = score below 0.9;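 as to AC50: human adrenal H295R cells prestimulated with forskolin for two days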). The note with it: actives raise or lower the signal. In outline: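 Estrone secreted into medium quantified by LC-MS/MS after dansyl chloride derivatization, following 48 h chemical exposure (0.1% DMSO final) of forskolin-prestimulated (10 uM, 48 h) H295R cells; gain or loss fitted against DMSO; MTT viability in same wells.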

Experiment [16] is described as follows: CEETOX_H295R_PROG: CeeTox H295R High-throughput Steroidogenesis Assay for Progesterone (PROG) (AID 2283442; active = hit-call score of the fitted dose curve at least 0.9, where 1 is the maximum; inactive = score below 0.9;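 as to AC50: human H295R adrenal cells primed with 10 µM forskolin before dosing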). The note with it: actives raise or lower the signal. In short, it runs like this: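 H295R adrenal cells prestimulated 48 h with 10 uM forskolin, then exposed 48 h to test chemical in 0.1% DMSO. Progesterone in medium quantified by HPLC-MS/MS after MTBE extraction; viability checked by MTT in same wells.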

Read-out in experiment [17]: Tumor necrosis factor receptor superfamily member 6 (Homo sapiens) (UniProt P25445)
The experiment is described as follows: LTEA_HepaRG_FAS: Life Technologies and Expression Analysis (LTEA) Assay for Fas cell surface death receptor (FAS) using HepaRG (AID 2283447; active = hit-call score of the fitted dose curve at least 0.9, where 1 is the maximum; inactive = score below 0.9). The following applies: mRNA level, 48 h; actives raise or lower the signal. In short, it runs like this:
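Differentiated HepaRG cells in serum-free induction medium were exposed 48 h to 8 half-log concentrations up to 100 uM in 0.5% DMSO, in duplicate. FAS mRNA was measured by qRT-PCR normalised to ACTB, GAPDH and POLR2A; bidirectional fit versus DMSO.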

Read-out in experiment [18]: Fatty acid synthase (Homo sapiens) (UniProt P49327)
Put plainly: LTEA_HepaRG_FASN: Life Technologies and Expression Analysis (LTEA) Assay for Fatty Acid Synthase (FASN) using HepaRG (AID 2283448; active = hit-call score of the fitted dose curve at least 0.9, where 1 is the maximum; inactive = score below 0.9;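 as to AC50: differentiated human HepaRG liver cells in serum-free induction medium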). The following applies: mRNA level, 48 h; actives raise or lower the signal. In short, it runs like this:
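Cells were plated, cultured 48 h, switched to serum-free induction medium, then dosed in duplicate (max 100 uM, half-log dilutions, 0.5% DMSO) for 48 h. RNA was then isolated and FASN quantified by qRT-PCR.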

Read-out in experiment [19]: Cyclin D2 (CCND2), CCND2 (gene 894)
The experiment is described as follows: LTEA_HepaRG_CCND2: Life Technologies and Expression Analysis (LTEA) Assay for Cyclin D2 (CCND2) using HepaRG (AID 2283449; active = hit-call score of the fitted dose curve at least 0.9, where 1 is the maximum; inactive = score below 0.9;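 also: CCND2 transcript measured by TaqMan qRT-PCR and normalised to three housekeeping genes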). The note with it: mRNA level, 48 h; actives raise or lower the signal. In outline: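 HepaRG, 48 h dosing, 8-pt half-log curve from 100 uM, 0.5% DMSO; duplicate wells. Readout: CCND2 transcript by microfluidic qRT-PCR, housekeeping-normalised; bidirectional fit vs DMSO baseline.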

Read-out in experiment [20]: Cyclin Dependent Kinase Inhibitor 1A (CDKN1A), CDKN1A (gene 1026)
The experiment is described as follows: LTEA_HepaRG_CDKN1A: Life Technologies and Expression Analysis (LTEA) Assay for Cyclin Dependent Kinase Inhibitor 1A (CDKN1A) using HepaRG (AID 2283450; active = hit-call score of the fitted dose curve at least 0.9, where 1 is the maximum; inactive = score below 0.9). The following applies: mRNA level, 48 h; actives raise or lower the signal. In short, it runs like this: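 Differentiated HepaRG cells in serum-free induction medium, exposed 48 h in duplicate to eight half-log concentrations up to 100 uM in 0.5% DMSO. mRNA measured by TaqMan qRT-PCR, normalized to ACTB, GAPDH, POLR2A; bidirectional fit versus DMSO.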

“And” between values parts separate entries of the source, which are not always exact repeats. Equal entries are not always repeated. Inconclusive results are not listed. Some structures have more than one record in an assay (separate samples or runs), and their calls can disagree. The source made the active and inactive calls. The calls were made as follows, unless noted: active = hit-call score of the fitted dose curve at least 0.9, where 1 is the maximum; inconclusive = response in the unintended direction; inactive = score below 0.9.

Fatty acid synthase (Homo sapiens), sequence (P49327 whole entry, looked up): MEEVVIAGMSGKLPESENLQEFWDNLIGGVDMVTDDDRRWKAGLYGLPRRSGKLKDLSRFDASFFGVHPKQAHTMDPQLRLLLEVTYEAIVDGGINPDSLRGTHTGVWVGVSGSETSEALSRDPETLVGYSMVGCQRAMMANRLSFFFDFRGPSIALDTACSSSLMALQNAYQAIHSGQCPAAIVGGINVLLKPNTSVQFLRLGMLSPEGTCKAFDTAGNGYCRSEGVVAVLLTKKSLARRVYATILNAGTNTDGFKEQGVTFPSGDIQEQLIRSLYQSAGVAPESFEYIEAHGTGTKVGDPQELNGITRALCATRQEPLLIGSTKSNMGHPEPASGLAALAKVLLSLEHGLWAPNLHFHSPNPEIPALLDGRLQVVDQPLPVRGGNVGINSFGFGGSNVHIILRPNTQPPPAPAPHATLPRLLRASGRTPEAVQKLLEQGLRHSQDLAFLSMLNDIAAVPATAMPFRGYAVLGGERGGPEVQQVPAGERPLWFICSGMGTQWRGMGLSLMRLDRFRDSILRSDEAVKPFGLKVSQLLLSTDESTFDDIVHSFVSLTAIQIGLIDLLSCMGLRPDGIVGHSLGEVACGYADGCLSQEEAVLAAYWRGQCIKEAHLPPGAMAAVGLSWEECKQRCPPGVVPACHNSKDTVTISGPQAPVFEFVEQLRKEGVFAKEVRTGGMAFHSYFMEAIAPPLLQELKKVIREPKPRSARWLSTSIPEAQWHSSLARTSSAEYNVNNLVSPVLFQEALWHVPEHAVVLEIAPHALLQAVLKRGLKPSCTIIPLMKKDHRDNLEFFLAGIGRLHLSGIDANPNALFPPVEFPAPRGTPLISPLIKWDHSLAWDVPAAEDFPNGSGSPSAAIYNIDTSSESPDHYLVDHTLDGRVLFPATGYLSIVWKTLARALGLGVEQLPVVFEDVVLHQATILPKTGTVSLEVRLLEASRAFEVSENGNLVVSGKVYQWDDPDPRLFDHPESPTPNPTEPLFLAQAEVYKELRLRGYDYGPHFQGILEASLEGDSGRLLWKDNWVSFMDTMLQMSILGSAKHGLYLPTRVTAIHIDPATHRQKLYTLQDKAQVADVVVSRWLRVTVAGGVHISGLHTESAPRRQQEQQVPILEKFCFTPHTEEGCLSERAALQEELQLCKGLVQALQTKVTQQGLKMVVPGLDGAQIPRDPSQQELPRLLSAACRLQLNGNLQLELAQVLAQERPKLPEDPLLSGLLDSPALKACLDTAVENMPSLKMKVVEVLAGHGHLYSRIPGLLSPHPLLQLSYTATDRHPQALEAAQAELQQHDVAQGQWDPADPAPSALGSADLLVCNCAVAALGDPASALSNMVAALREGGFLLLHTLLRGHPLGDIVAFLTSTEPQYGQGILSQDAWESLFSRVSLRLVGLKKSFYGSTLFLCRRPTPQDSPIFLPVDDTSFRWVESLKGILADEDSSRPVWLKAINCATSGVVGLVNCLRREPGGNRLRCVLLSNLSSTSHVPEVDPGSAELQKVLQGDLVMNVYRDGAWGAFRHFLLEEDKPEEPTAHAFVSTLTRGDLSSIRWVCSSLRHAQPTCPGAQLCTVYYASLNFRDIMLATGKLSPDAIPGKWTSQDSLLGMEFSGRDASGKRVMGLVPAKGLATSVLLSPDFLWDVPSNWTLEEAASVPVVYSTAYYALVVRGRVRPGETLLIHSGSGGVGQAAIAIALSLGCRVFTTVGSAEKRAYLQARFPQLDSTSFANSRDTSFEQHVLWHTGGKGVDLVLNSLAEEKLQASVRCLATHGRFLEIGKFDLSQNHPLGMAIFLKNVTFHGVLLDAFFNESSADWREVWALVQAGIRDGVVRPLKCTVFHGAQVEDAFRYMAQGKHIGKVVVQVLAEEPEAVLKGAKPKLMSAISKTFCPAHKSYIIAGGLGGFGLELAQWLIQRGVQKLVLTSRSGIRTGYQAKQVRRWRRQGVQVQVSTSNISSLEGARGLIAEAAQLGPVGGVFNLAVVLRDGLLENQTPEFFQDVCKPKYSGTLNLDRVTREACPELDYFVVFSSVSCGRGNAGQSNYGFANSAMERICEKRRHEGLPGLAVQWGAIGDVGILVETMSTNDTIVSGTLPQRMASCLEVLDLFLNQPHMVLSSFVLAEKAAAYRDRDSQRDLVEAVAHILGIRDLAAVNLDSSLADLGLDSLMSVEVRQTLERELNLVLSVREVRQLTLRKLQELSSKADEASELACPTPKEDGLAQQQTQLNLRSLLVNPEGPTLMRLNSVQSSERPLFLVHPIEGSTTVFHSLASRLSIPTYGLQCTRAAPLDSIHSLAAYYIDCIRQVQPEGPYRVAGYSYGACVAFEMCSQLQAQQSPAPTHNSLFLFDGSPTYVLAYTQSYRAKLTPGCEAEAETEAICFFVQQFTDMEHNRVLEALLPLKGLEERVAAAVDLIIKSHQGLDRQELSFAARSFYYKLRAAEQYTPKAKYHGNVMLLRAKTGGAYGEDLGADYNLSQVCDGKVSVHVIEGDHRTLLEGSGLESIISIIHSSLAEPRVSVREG
Bile acid receptor (Homo sapiens), sequence (Q96RI1 whole entry, looked up): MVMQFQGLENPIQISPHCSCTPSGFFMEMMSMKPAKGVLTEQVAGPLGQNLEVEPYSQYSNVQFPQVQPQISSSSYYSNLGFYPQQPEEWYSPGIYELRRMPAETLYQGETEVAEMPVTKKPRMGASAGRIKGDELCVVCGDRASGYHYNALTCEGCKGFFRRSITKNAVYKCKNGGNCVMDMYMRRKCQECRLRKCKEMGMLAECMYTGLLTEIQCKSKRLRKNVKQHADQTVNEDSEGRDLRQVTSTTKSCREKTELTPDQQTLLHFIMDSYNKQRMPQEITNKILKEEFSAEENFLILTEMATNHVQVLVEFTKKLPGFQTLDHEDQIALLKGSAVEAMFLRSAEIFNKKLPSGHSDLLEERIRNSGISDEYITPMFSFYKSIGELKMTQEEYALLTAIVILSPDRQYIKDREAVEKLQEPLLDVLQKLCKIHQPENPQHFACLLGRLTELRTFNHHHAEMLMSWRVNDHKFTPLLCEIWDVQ
Retinoic acid receptor RXR-alpha (Homo sapiens), sequence (P19793 whole entry, looked up): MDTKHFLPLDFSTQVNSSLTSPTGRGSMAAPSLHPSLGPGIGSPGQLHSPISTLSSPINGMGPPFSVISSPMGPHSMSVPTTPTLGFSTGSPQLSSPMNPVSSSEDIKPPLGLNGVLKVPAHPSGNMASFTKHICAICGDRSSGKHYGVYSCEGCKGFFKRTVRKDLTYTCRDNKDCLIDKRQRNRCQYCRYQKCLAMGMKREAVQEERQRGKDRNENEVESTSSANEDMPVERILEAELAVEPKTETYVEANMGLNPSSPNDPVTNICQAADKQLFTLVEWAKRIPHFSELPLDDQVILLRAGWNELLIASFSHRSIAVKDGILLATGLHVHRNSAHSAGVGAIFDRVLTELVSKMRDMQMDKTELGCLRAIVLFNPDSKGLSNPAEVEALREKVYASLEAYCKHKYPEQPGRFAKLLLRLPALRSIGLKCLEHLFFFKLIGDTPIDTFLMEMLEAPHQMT
Peroxisome proliferator-activated receptor gamma (Homo sapiens), sequence (P37231 whole entry, looked up, the tested form may be a part): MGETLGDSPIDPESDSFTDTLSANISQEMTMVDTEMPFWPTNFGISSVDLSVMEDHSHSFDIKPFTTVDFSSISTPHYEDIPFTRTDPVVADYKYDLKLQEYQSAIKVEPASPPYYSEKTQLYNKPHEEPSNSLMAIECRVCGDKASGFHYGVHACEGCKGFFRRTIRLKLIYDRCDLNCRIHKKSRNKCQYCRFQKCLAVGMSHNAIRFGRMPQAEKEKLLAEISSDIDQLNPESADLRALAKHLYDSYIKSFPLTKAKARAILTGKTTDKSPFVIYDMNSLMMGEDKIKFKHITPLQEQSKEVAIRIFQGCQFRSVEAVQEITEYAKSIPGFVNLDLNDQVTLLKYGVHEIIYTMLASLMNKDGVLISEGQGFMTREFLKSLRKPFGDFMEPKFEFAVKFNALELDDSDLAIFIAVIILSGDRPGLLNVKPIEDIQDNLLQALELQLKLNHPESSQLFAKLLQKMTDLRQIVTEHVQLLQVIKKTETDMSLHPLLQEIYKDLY

For the compound `CC1=C(C(=O)Nc2ccccc2)SCCO1`, the result in [1], in experiment [2], in experiment [3], in experiment [4], in [5] and in experiment [6] was inactive. Besides, the call in [7], in experiment [8], in experiment [9], in [10], in [11] and in experiment [12] was inactive. Further, the result in experiment [13], in [15], in [16], in [17], in experiment [19] and in experiment [20] was inactive. In addition, the figures for the AC50 in experiment [14] and in experiment [18] were 21.2 µM (active) and 30.8 µM (active), respectively.
In the case of `CCOc1cc(Oc2ccc(C(F)(F)F)cc2Cl)ccc1[N+](=O)[O-]`, the compound was classed as inactive in experiment [1], in experiment [2], in experiment [4], in [5], in experiment [6] and in experiment [7]. Moreover, the result in experiment [8], in [9], in [11], in experiment [12], in experiment [13] and in [16] was inactive. Also, the compound was classed as inactive in experiment [19] and in experiment [20]. In addition, the AC50 was 1.78 µM (active) in [14], 3.32 µM (active) in [15], 14.4 µM (active) in experiment [17] and 32 µM (active) in experiment [18].
As for `C=CC1(C)OC(=O)N(c2cc(Cl)cc(Cl)c2)C1=O` (configuration not stated), the result in experiment [1], in [2], in [3], in experiment [4], in experiment [5] and in experiment [6] was inactive. The outcome in experiment [8], in [11], in [12], in experiment [14], in [15] and in experiment [17] was inactive. Also, the result in experiment [18], in [19] and in experiment [20] was inactive. The AC50 was 34.2 µM (active) in experiment [2]; 25.6 µM (active) in experiment [7]; 22.6 µM (active) in experiment [9]; 11.3 µM (active) in experiment [13]; 17.5 µM (active) in [16].
Regarding `C=CCC1=C(C)C(OC(=O)C2C(C=C(C)C)C2(C)C)CC1=O` (configuration not stated), the AC50 is 14.9 µM (active) in [1]; 75 µM (active) in experiment [2]; 31.2 µM (active) and 33.1 µM (active) in experiment [3]; 84.5 µM (active) and 83.5 µM (active) in experiment [4]. In addition, the compound was classed as inactive in [3], in experiment [4], in experiment [5], in experiment [6], in [7] and in experiment [8]. For the same compound, the call in experiment [9], in experiment [11], in [12], in experiment [13], in [16] and in experiment [17] was inactive. Besides, the result in experiment [18], in experiment [19] and in experiment [20] was inactive.
